According to PubChem BioAssay (EPA / NIEHS):
Where “and” joins values, the source holds several entries; their conditions need not be identical. Equal values may be shown once. Results filed as inconclusive are left out. Some compounds were tested as several samples or in several runs, with calls that do not always agree. Calls of active or inactive are those of the source. The calls were made as follows: active = hit-call score of the fitted dose curve at least 0.9, where 1 is the maximum; inconclusive = response in the unintended direction; inactive = score below 0.9.

Key:
[1] = biological target: human Thyroid hormone Receptor beta (TRb), THRB (gene 7068) (UniProt P10828); test: ATG_hTRb_XSP1: Attagene TRANS-FACTORIAL Multi-Species (XSP1) HepG2 Assay for human Thyroid hormone Receptor beta (TRb) (AID 2283808)
Outline: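 HepG2 cells transiently transfected with reporter units driving GAL4-UAS reporters for chimeric NR-Gal4 proteins; 24 h chemical exposure with 3 nM 6-alpha-fluorotestosterone present. Reporter mRNA quantified by RT-PCR and capillary electrophoresis, gain of signal versus DMSO.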

[2] = biological target: zebrafish Thyroid Hormone Receptor beta (TRb), thrb (gene 30607) (UniProt Q9PVE4); test: ATG_zfTRb_XSP1: Attagene TRANS-FACTORIAL Multi-Species (XSP1) HepG2 Assay for zebrafish Thyroid Hormone Receptor beta (TRb) (AID 2283809)
Outline: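 HepG2 cells transiently transfected with multiplexed GAL4-UAS reporter units expressing chimeric zebrafish TRb–Gal4. Dosed 24 h with 3 nM 6-alpha-fluorotestosterone present; reporter mRNA measured by RT-PCR, HpaI digestion and capillary electrophoresis; gain of signal versus DMSO.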

[3] = ATG_XTT_Cytotoxicity_XSP1: Cytotoxicity Assessment in the Attagene TRANS-FACTORIAL Multi-Species (XSP1) HepG2 Assay (AID 2283810)
Outline: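 XTT viability readout taken at 24 hours post-dosing in HepG2 liver cells co-treated with 3 nM 6-alpha-fluorotestosterone. Signal loss relative to DMSO controls reflects cytotoxicity.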

[4] = system: turtle Estrogen Receptor (ERa), gene 101933533; test: ATG_trERa_XSP2: Attagene TRANS-FACTORIAL Multi-Species (XSP2) HepG2 Assay for turtle Estrogen Receptor (ERa) (AID 2283812);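 also: human HepG2 liver cells transiently expressing turtle ERa-Gal4 chimeric receptor; actives raise reporter signal above DMSO so AC50 reflects agonist activity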
Outline: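 HepG2 cells transiently transfected with GAL4-UAS reporter units expressing turtle ERa-Gal4 chimera. Reporter mRNA measured after 24 h dosing by RT-PCR, fluorescent labelling and capillary electrophoresis; gain of signal fitted versus DMSO.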

[5] = biological target: zebrafish Estrogen Receptor (ER1), esr1 (gene 259252) (UniProt P57717); test: ATG_zfER1_XSP2: Attagene TRANS-FACTORIAL Multi-Species (XSP2) HepG2 Assay for zebrafish Estrogen Receptor (ER1) (AID 2283816)
Outline: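 HepG2 cells transiently transfected with a GAL4-UAS reporter and a chimeric zebrafish ER1-Gal4 construct, dosed 24 h. Reporter mRNA quantified by RT-PCR, labelling, HpaI digestion and capillary electrophoresis, relative to DMSO.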

[6] = biological target: chicken Estrogen Receptor (ERa), ESR1 (gene 396099) (UniProt P06212); test: ATG_chERa_XSP2: Attagene TRANS-FACTORIAL Multi-Species (XSP2) HepG2 Assay for chicken Estrogen Receptor (ERa) (AID 2283817);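 also: actives raise reporter signal above DMSO so AC50 reflects ER activation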
Outline: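 Transiently transfected HepG2 cells expressing chimeric chicken ERa-GAL4 reporter units, dosed 24 h with 3 nM 6-alpha-fluorotestosterone and 1.5 nM norgestrel present. Reporter mRNA measured by RT-PCR and capillary electrophoresis; gain-of-signal fitted relative to DMSO.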

[7] = system: zebrafish Estrogen Receptor (ER2a), gene 317734; test: ATG_zfER2a_XSP2: Attagene TRANS-FACTORIAL Multi-Species (XSP2) HepG2 Assay for zebrafish Estrogen Receptor (ER2a) (AID 2283818);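 also: hits raise reporter mRNA so AC50 reflects activation of zebrafish ER2a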
Outline: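 HepG2 cells transiently transfected with GAL4-UAS reporter units and chimeric zebrafish ER2a-Gal4, exposed 24 h; medium contains 3 nM 6-alpha-fluorotestosterone and 1.5 nM norgestrel. Reporter mRNA quantified by RT-PCR, HpaI digestion, capillary electrophoresis; gain versus DMSO.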

[8] = ATG_M_19_XSP2: Attagene TRANS-FACTORIAL Multi-Species (XSP2) HepG2 Assay for M32 Transcription Factor (Internal Marker) (AID 2283822)
Outline: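 Internal background marker in a multi-species nuclear receptor TRANS panel: transfected HepG2 cells exposed 24 h, with 3 nM 6-alpha-fluorotestosterone and 1.5 nM norgestrel present. Readout is RT-PCR of reporter transcripts resolved by capillary electrophoresis, gain-of-signal versus DMSO.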

[9] = system: zebrafish Estrogen Receptor (ER2b), gene 317733; test: ATG_zfER2b_XSP2: Attagene TRANS-FACTORIAL Multi-Species (XSP2) HepG2 Assay for zebrafish Estrogen Receptor (ER2b) (AID 2283823);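 also: fitted upward as reporter gain over DMSO so potency reflects activation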
Outline: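 Transfect HepG2 with GAL4-UAS reporter constructs; dose chemicals, 24 h; isolate RNA, RT-PCR, FAM-label, HpaI digest; capillary electrophoresis. Gain-of-signal vs DMSO.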

[10] = ATG_M_32_XSP2: Attagene TRANS-FACTORIAL Multi-Species (XSP2) HepG2 Assay for M19 Transcription Factor (Internal Marker) (AID 2283826)
Outline: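 Read-out: fluorescent reporter mRNA fragments resolved by capillary electrophoresis after RT-PCR, gain-of-signal versus DMSO baseline. Cells were human HepG2 carrying transfected multi-reporter units, exposed 24 h. Medium contained 3 nM 6-alpha-fluorotestosterone plus 1.5 nM norgestrel.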

[11] = biological target: Estrogen receptor (Homo sapiens) (UniProt P03372); test: ATG_hERa_XSP2: Attagene TRANS-FACTORIAL Multi-Species (XSP2) HepG2 Assay for human Estrogen Receptor (ERa) (AID 2283827)
Outline: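 HepG2 cells transiently transfected with multiplexed GAL4-UAS reporters driven by chimeric receptor-Gal4 proteins, dosed 24 h with 3 nM 6-alpha-fluorotestosterone and 1.5 nM norgestrel present. Reporter mRNA by RT-PCR and capillary electrophoresis; gain-of-signal fit versus DMSO.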

[12] = biological target: Peroxisome proliferator-activated receptor gamma (Homo sapiens) (UniProt P37231); test: ATG_hPPARg_XSP2: Attagene TRANS-FACTORIAL Multi-Species (XSP2) HepG2 Assay for human Peroxisome Proliferator-activated Receptor gamma (PPARg) (AID 2283829);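 also: actives raise reporter mRNA above DMSO so AC50 reflects PPARg activation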
Outline: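 Transient MRTU transfection, HepG2; TRANS format (exogenous NR-Gal4 chimeras). 24 h chemical exposure with 3 nM 6-alpha-fluorotestosterone and 1.5 nM norgestrel present. Readout: reporter mRNA via RT-PCR/CE fluorescence, up-direction vs DMSO.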

[13] = ATG_M_06_XSP2: Attagene TRANS-FACTORIAL Multi-Species (XSP2) HepG2 Assay for M06 Transcription Factor (Internal Marker) (AID 2283811);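 also: hits are increases in signal above the DMSO baseline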
Outline: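 HepG2 cells transiently transfected with GAL4-UAS multiple reporter units, medium containing 3 nM 6-alpha-fluorotestosterone and 1.5 nM norgestrel; reporter mRNA measured 24 hours post-dosing by RT-PCR and capillary electrophoresis. Internal background marker, gain of signal vs DMSO.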

[14] = biological target: Estrogen receptor beta (Homo sapiens) (UniProt Q92731); test: ATG_hERb_XSP2: Attagene TRANS-FACTORIAL Multi-Species (XSP2) HepG2 Assay for human Estrogen Receptor (ERb) (AID 2283813);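 also: actives raise reporter mRNA above DMSO so AC50 reflects agonist induction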
Outline: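 HepG2 cells transiently transfected with GAL4-UAS reporter units and chimeric human ERb-Gal4, 24 h exposure. Reporter mRNA quantified by RT-PCR with FAM labelling, HpaI digestion and capillary electrophoresis; gain of signal versus DMSO.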

[15] = system: turtle Androgen Receptor (AR), gene 101947425; test: ATG_trAR_XSP2: Attagene TRANS-FACTORIAL Multi-Species (XSP2) HepG2 Assay for turtle Androgen Receptor (AR) (AID 2283815)
Outline: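 HepG2 cells transiently transfected with GAL4-UAS reporter units for chimeric NR-Gal4 receptors; 24 h dosing in presence of 3 nM 6-alpha-fluorotestosterone and 1.5 nM norgestrel. Reporter mRNA by RT-PCR and capillary electrophoresis, gain of signal versus DMSO.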

[16] = system: chicken Androgen Receptor (AR), gene 422165; test: ATG_chAR_XSP2: Attagene TRANS-FACTORIAL Multi-Species (XSP2) HepG2 Assay for chicken Androgen Receptor (AR) (AID 2283819);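 also: hits raise reporter mRNA above DMSO so potency is for activation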
Outline: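 HepG2 cells transiently transfected with chicken AR–GAL4 chimeric reporter constructs, stimulated with 3 nM 6-alpha-fluorotestosterone plus 1.5 nM norgestrel, dosed 24 h. Reporter mRNA quantified by RT-PCR and capillary electrophoresis; gain of signal fitted versus DMSO.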

[17] = biological target: human Androgen Receptor (AR), AR (gene 367) (UniProt P10275); test: ATG_hAR_XSP2: Attagene TRANS-FACTORIAL Multi-Species (XSP2) HepG2 Assay for human Androgen Receptor (AR) (AID 2283820)
Outline: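 HepG2 cells transiently transfected with GAL4-UAS reporter units driven by chimeric NR-Gal4 proteins, stimulated with 3 nM 6-alpha-fluorotestosterone plus 1.5 nM norgestrel. Reporter mRNA quantified 24 h after dosing by RT-PCR and capillary electrophoresis; gain-of-signal versus DMSO.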

[18] = biological target: GAL4 Transcription Factor (Internal Marker), GAL4 (gene 855828) (UniProt P04386); test: ATG_GAL4_XSP2: Attagene TRANS-FACTORIAL Multi-Species (XSP2) HepG2 Assay for GAL4 Transcription Factor (Internal Marker) (AID 2283814);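 also: GAL4 reporter mRNA background control in MRTU transfected cells not a receptor target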
Outline: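 HepG2 cells transiently transfected with GAL4-UAS reporter units, stimulated with 3 nM 6-alpha-fluorotestosterone plus 1.5 nM norgestrel, dosed 24 h. Reporter mRNA by RT-PCR/capillary electrophoresis; gain-of-signal fit versus DMSO, background control.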

Measured: AC50

Sequence of chicken Estrogen Receptor (ERa), ESR1 (gene 396099) (P06212 whole entry, looked up, the tested form may be a part): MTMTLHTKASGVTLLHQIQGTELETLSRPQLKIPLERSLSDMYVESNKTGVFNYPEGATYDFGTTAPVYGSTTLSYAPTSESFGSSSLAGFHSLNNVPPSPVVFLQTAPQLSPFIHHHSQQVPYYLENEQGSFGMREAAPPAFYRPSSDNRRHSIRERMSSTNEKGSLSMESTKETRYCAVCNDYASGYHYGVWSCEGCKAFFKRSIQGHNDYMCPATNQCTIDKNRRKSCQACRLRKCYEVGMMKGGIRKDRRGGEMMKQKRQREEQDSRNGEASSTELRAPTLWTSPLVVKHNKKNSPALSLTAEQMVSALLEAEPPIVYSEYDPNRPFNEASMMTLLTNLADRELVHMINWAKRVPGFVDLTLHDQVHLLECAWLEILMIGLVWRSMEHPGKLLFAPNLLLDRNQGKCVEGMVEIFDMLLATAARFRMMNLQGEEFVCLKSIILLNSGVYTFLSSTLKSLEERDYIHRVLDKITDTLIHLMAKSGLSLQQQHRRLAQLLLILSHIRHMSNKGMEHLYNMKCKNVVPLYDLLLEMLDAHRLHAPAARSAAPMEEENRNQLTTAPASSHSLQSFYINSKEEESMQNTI
Sequence of Estrogen receptor (Homo sapiens) (P03372 whole entry, looked up, the tested form may be a part): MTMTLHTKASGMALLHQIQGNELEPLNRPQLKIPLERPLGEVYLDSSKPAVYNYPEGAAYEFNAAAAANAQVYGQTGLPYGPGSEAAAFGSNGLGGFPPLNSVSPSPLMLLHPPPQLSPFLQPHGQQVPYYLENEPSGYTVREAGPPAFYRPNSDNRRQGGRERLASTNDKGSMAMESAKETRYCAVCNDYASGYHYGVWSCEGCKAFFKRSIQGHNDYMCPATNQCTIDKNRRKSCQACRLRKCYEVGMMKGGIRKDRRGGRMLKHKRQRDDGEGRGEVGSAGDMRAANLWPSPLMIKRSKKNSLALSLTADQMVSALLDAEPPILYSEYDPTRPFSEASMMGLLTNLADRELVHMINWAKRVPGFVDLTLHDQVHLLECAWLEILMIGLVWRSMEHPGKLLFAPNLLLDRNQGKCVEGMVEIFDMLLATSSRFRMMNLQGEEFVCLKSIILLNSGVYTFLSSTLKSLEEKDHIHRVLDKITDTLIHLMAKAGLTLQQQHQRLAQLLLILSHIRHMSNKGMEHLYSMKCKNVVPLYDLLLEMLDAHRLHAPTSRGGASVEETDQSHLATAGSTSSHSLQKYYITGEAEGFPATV
Sequence of zebrafish Estrogen Receptor (ER1), esr1 (gene 259252) (P57717 whole entry, looked up, the tested form may be a part): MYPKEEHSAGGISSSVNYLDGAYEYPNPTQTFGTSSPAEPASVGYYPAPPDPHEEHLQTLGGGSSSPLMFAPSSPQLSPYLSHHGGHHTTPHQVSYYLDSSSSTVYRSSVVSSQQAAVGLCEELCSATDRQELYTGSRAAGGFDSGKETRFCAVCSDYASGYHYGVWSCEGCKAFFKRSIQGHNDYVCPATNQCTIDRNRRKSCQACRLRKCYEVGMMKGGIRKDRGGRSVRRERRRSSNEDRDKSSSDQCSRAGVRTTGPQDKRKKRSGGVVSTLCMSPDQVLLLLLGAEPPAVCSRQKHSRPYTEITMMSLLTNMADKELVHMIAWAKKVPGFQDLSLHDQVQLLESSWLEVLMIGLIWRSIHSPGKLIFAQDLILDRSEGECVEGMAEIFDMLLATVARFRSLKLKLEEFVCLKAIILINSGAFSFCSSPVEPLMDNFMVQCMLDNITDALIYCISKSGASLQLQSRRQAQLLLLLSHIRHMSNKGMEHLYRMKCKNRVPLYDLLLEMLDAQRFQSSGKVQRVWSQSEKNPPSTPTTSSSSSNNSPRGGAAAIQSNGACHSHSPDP
Sequence of Peroxisome proliferator-activated receptor gamma (Homo sapiens) (P37231 whole entry, looked up, the tested form may be a part): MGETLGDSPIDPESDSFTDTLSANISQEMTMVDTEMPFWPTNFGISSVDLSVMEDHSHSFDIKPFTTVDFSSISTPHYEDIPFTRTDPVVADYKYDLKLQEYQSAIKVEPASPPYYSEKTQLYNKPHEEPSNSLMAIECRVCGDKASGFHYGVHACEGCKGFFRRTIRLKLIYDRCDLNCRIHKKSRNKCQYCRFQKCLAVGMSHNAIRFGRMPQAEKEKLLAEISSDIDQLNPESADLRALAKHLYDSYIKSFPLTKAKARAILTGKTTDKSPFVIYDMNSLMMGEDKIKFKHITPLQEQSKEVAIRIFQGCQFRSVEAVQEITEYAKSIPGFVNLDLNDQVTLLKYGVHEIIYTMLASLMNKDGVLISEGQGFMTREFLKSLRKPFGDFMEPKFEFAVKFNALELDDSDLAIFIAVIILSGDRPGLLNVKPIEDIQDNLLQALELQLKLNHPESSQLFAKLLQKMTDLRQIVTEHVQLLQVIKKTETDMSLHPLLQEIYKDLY
Sequence of human Thyroid hormone Receptor beta (TRb), THRB (gene 7068) (P10828 whole entry, looked up, the tested form may be a part): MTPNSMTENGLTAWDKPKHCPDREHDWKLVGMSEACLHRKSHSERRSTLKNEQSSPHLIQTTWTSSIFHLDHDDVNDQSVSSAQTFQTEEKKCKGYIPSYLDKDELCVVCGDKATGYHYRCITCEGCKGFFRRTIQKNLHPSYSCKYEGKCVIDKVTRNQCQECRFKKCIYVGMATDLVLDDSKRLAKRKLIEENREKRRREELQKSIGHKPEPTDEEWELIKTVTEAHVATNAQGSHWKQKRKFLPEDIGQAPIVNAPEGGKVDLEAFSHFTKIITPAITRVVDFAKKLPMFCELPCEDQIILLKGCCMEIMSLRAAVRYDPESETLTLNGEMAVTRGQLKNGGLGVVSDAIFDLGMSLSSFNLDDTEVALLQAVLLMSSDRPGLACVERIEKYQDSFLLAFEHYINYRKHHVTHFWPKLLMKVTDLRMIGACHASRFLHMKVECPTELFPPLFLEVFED
Sequence of Estrogen receptor beta (Homo sapiens) (Q92731 whole entry, looked up, the tested form may be a part): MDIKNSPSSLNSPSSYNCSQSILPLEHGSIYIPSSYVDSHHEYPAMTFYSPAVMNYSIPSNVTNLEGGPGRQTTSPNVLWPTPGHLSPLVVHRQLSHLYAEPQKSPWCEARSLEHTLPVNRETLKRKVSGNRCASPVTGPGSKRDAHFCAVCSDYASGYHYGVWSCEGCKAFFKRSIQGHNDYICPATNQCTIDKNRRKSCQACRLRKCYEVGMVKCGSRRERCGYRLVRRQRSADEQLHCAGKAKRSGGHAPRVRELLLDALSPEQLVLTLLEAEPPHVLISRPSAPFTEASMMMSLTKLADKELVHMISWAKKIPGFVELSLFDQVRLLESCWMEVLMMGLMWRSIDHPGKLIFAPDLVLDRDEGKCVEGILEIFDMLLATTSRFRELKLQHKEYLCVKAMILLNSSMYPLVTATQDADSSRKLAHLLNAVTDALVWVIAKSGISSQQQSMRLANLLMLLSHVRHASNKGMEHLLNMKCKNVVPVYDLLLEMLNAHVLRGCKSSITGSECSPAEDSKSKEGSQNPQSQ
Sequence of zebrafish Thyroid Hormone Receptor beta (TRb), thrb (gene 30607) (Q9PVE4 whole entry, looked up, the tested form may be a part): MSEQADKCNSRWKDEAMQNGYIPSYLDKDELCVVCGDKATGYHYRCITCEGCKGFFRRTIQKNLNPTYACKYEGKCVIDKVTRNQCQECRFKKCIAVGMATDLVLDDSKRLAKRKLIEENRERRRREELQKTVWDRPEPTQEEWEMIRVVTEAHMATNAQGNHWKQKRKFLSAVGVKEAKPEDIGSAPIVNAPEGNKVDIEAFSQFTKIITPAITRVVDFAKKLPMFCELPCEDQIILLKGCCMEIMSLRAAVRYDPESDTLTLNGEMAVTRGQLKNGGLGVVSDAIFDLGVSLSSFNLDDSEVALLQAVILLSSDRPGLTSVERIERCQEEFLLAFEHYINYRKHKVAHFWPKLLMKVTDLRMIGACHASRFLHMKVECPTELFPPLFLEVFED
Sequence of GAL4 Transcription Factor (Internal Marker), GAL4 (gene 855828) (P04386 whole entry, looked up, the tested form may be a part): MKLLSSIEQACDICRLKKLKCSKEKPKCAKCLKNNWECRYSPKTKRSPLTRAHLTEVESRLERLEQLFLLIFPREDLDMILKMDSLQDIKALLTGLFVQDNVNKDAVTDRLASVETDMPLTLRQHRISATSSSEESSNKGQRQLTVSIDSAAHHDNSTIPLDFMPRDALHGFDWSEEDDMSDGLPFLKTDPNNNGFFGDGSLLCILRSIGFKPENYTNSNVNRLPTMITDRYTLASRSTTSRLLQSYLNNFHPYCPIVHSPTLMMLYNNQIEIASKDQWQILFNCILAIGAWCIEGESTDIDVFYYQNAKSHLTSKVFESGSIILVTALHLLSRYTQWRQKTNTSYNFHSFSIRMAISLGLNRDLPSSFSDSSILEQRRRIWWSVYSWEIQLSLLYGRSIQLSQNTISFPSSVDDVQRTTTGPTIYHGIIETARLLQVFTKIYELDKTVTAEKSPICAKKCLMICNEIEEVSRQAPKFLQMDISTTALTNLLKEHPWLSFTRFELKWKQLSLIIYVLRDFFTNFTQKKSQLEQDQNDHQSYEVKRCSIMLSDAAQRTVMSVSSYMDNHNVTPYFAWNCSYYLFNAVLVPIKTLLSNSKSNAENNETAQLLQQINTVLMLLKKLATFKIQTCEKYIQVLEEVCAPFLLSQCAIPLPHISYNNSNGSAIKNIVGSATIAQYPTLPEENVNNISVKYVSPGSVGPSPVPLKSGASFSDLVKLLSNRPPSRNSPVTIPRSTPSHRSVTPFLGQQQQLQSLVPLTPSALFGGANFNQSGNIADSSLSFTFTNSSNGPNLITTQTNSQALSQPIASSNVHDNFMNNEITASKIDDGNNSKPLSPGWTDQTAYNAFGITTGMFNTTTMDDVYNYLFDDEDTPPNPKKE

ClC(Cl)=C(c1ccc(Cl)cc1)c1ccc(Cl)cc1
active: [4] 10 µM | [6] 3.27 µM | [9] 7.9 µM | [11] 5.03 µM
inactive: [1] | [2] | [3] | [5] | [7] | [8] | [10] | [12]

CCC(=O)O[C@H]1CC[C@H]2[C@@H]3CCC4=CC(=O)CC[C@]4(C)[C@H]3CC[C@]12C
active: [4] 17.3 nM and 5.27 nM | [6] 12.6 nM and 25.4 nM | [7] 27.7 nM and 13.2 nM | [16] 0.0247 µM | [9] 29.8 nM and 27.2 nM | [11] 10.5 nM and 7.8 nM
inactive: [13] | [14] | [15] | [5] | [16] | [17] | [12]

CC(C)(O)C(=O)Nc1ccc([N+](=O)[O-])c(C(F)(F)F)c1
active: [1] 18.2 µM | [2] 50 µM | [9] 36.1 µM | [11] 100 µM
not listed: [8] | [12] | [15] | [16] | [17]
inactive: all other assays above
